# In PubChem BioAssay AID602123 (The Scripps Research Institute Molecular Screening Center, 2011):
# In all, about 360,000 compounds went through this assay and about 1,500 (0.42%) were called active. The list comes from a sample in which actives are over-represented; it also holds similar structures and randomly drawn compounds. Unmarked numbers belong to inactive results. Rule as the data show it: active = inhibition above about 13% (passing the limit was not always enough); inactive = the rest.
# Target: Lon protease (Escherichia coli (strain K12)) (UniProt P0A9M0)
# Sequence (P0A9M0 whole entry, looked up): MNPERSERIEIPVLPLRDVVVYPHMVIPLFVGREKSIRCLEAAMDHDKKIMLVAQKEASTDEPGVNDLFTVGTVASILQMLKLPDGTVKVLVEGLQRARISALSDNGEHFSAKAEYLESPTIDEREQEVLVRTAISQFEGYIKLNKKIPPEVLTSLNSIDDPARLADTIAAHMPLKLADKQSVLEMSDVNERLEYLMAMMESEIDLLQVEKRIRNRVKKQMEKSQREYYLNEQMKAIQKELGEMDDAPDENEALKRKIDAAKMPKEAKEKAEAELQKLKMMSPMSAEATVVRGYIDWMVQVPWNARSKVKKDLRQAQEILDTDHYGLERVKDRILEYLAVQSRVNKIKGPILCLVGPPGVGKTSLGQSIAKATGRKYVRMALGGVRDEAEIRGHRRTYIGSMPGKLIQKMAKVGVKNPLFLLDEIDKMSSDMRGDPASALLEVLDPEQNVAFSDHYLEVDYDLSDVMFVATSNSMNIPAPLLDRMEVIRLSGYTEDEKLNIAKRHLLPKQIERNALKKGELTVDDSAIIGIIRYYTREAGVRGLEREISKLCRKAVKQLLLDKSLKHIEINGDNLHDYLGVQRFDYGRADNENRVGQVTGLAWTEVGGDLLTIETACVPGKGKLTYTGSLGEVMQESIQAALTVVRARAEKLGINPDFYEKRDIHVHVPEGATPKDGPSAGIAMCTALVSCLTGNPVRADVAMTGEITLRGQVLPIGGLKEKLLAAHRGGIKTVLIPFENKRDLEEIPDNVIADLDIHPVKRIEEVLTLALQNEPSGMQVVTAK
# Assay: inhibitors of E. coli Lon protease, primary screen, biochemical, fluorescence polarization (AID 602123);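 also: 0% = enzyme with probe and DMSO and 100% = no enzyme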
# Conditions: purified E. coli Lon protease, at 7.94 µM, active compounds read high
row,Compound,inhibition
1,CSc1ncccc1C(=O)Nc1nc2ccc(F)cc2s1,7.17%
2,C/C(=N\NC(=O)CCn1nc(C)cc1C)C(C)(C)C,-2.11%
3,COc1ccc(C(CC(=O)c2ccccc2)S(=O)(=O)c2ccccc2)cc1 (configuration not stated),-2.33%
4,Cc1ccc(Sc2ccncc2S(N)(=O)=O)cc1,-17.1%
5,Cc1ccc(Cc2c(-c3ccco3)nc3ccc(Cl)cn23)cc1,-7.56%
6,Cc1cc(-c2nnc(CCC(=O)NC(c3ccccc3)c3ccccc3)o2)no1,5.3%
7,Cn1c(C(=O)OC(C(=O)NC2CCCCC2)c2ccccn2)cc2sccc21 (configuration not stated),2.24%
8,COc1ccc(C(=O)NCC(c2ccco2)N2CCc3ccccc32)cc1OC (configuration not stated),4.85%
9,CCOC(=O)N1CCC(NC(=O)CCc2cn(C)c3ccccc23)CC1,-2.75%
10,CC(=O)Nc1ccc(NC(=S)NC(=O)c2ccc([N+](=O)[O-])c(C)c2)cc1,-3.89%
11,O=C(COC(=O)c1ccccc1C(=O)N1CCN(c2ccccc2)CC1)NCc1ccccc1,23% (active)
12,CCN(CC)Cc1c(C(=O)N/N=C/c2cccc(OCc3ccc(F)cc3)c2)nnn1-c1nonc1N,5.3%
13,COc1cccc(CNC(=O)CCC2CCCN(C(=O)c3ccc(F)c(Cl)c3)C2)c1 (configuration not stated),-13.9%
14,CCCS(=O)(=O)N1CCC(C(=O)NCCCN(C)Cc2ccccc2)CC1,-3.31%
15,Cc1ccc(-c2nc3c(C)cc(Br)cn3c2Cc2ccccc2)cc1,-0.26%
16,CCc1ccc(NC(=O)C(=O)N/N=C(\C)CC(=O)NCCOC)cc1,28.6% (active)
17,Cc1nc(N)sc1-c1ccccc1,-2.59%
18,O=C(COc1ccc(/C=N/NS(=O)(=O)c2ccccc2)cc1)NCCc1ccccc1,-5.95%
19,CC(C)CCN(C(=O)c1csnn1)C(C(=O)NC1CCCC1)c1ccccc1 (configuration not stated),5.69%
20,CCC(C)(C)NC(=O)C(c1cccn1C)N(Cc1ccc(C)cc1)C(=O)Cn1nnc2ccccc21 (configuration not stated),0.29%
21,O=C(CN1CCCSc2ccccc21)N1CCN(S(=O)(=O)c2ccccc2)CC1,4.26%
22,Cc1cccc(N2CCC(NCc3c(C(=O)N4CCCCC4)nc4c(C)cccn34)CC2)c1,29% (active)
23,COc1ccc(Nc2ccc([N+](=O)[O-])cn2)cn1,20.9% (active)

row,Compound,inhibition
1,CCCSc1ccc([C@H]2N[C@@](Cc3ccccc3)(C(=O)OC)[C@H]3C(=O)N(C)C(=O)[C@@H]23)cc1,22.2% (active)
2,CC1(C)CC(N2CCN(C(c3ccccc3)c3ccccc3)CC2)=CC(=[N+]2CCCCC2)C1,-3.99%
3,COc1ccc(C(=O)CCc2ccccc2O)c(OC)c1,-6.58%
4,O=C(O)Cc1ccc(NC(=O)C2CCCCC2C(=O)O)cc1 (configuration not stated),-2.29%
5,COc1ccc(NC(=O)CN2C(=O)COc3ccc(S(=O)(=O)N4CCOCC4)cc32)c(OC)c1,-3.19%
6,CC(C)c1nc2sc3c(c2c(=O)n1N)CC(C)(C)OC3,-4.29%
7,N#CC1=C(N)OC2=C(C(=O)CCC2)C1C1CC=CCC1 (configuration not stated),20% (active)
8,CCOC(=O)[C@]12CCCC=C1N(Cc1ccc3c(c1)OCO3)C(=O)[C@H](CC(=O)NCc1cccs1)C2,5.92%
9,CCN(CC)C(=O)CSc1nnc(-c2ccc(S(=O)(=O)NCc3ccccc3Cl)cc2)o1,11.8%
10,COc1cc(CNCc2ccc3c(c2)OCO3)c([N+](=O)[O-])cc1OC,-8.35%
11,CCOCCc1nn2c(=O)cc(CSCC(=O)Nc3cccc(C)c3C)nc2s1,4.06%
12,CCOCCOCCC(C(=O)O)P(=O)(c1ccccc1)c1ccccc1 (configuration not stated),1.28%
13,CCCN1C2CCCC1CC(NC(=O)c1cccc(OC)c1)C2 (configuration not stated),-6.23%
14,COc1ccc(NC(=O)CC(NC(C)c2ccccc2)C(=O)O)cc1 (configuration not stated),1.2%
15,Cc1ccc2cccc(S(=O)(=O)N3CCN(c4ccccc4F)CC3)c2n1,1.99%
16,COc1ccc(C2=CC(c3cccc(OC)c3)n3nnnc3N2)cc1 (configuration not stated),16.1% (active)
17,CCCn1c(SCC(=O)c2ccc3c(c2)OCCO3)nnc1C(C)C,3.55%
18,COc1nc(N(C)C)nc(N2CC(=O)N(CCNS(=O)(=O)c3ccc(C)cc3)C2=N)n1,-0.47%
19,CC1C(c2ccccc2)=[N+]([O-])C2(CCCC2)N1O (configuration not stated),-2.56%
20,CCCCC(O)(CCCC)C(=O)NN(C(=O)CCl)c1ccccc1,-2.85%
21,CNS(=O)(=O)c1ccc2c(c1)[nH]c(=S)n2C,62.6% (active)
22,CCOc1ccc(NC(=O)C2CCN(C(=O)N3CCOc4ccccc43)CC2)cc1,-11.2%
23,O=C(Cn1cnc2ccccc21)Nc1ccccc1-c1ccccc1,-15.9%

row,Compound,inhibition
1,O=C(OCCOc1ccccc1Cl)c1cc(S(=O)(=O)N2CCCCC2)ccc1N1CCOCC1,-5.06%
2,CN(C)c1ccc(C2N(C)C(=O)c3ccccc3N2C)cc1 (configuration not stated),-1.4%
3,CCCn1nc(C(=O)OCc2nc(N)nc(Nc3ccccc3C)n2)c2ccccc2c1=O,-13.7%
4,O=C1C=C(NCCNc2c(F)c(F)c(CO)c(F)c2F)CCC1,16.1% (active)
5,COc1ccc(CC(=O)Nc2ccc(-c3nnc(-c4ccccc4)o3)cc2)cc1,27.1% (active)
6,COc1cc2cc(CN(CCN3CCCC3)C(=O)Nc3ccccc3Cl)c(=O)[nH]c2cc1OC,-12.8%
7,COc1ccc(S(=O)(=O)N2CCOCC2)cc1NC(=O)COc1ccccc1,-17.8%
8,CCOC(=O)C1(C(F)(F)F)N=C(N(C)C)OC(N(C)C)=N1,1.25%
9,NC(=O)c1nnsc1-c1ccc(-c2snnc2C(N)=O)cc1,1.17%
10,COc1ccc(/C=C/CN2CCCC(C(=O)c3cc(F)ccc3F)C2)cc1 (configuration not stated),-0.58%
11,O=C(CN1CCCSc2ccccc21)N1CCN(S(=O)(=O)c2cccc(F)c2)CC1,19.9% (active)
12,COc1ccc(C)cc1NC(=O)CNCc1cccs1,5.01%
13,CCOC(=O)C(=CNNc1ccsc1C(=O)OC)C(=O)OCC,-2.58%
14,COc1ccc(N(CC(=O)NC2CCCC2)C(=O)CS(=O)CC(=O)Nc2ccc3c(c2)OCO3)cc1 (configuration not stated),0.46%
15,COCCCNC(=S)NC(=O)c1ccc([N+](=O)[O-])cc1,-1.2%
16,CC1=NN(C(=O)CCc2ccccc2O)C(O)(C(F)(F)F)C1 (configuration not stated),18.2% (active)
17,NC1=C([N+](=O)[O-])C(c2ccccc2)C2=C(CCCC2=O)O1 (configuration not stated),-4.86%
18,COc1cc(C(=O)Nc2ncccc2C)ccc1OCC(=O)N1CCOCC1,-2.64%
19,C[C@H]1CN([C@@H](C)CO)C(=O)CCCn2cc(nn2)CO[C@@H]1CN(C)S(=O)(=O)c1ccc(-n2cccn2)cc1,7.06%
20,CCOC(=O)c1cc2cc(OC)ccc2n1C1CCN(C)CC1,3.4%
21,Oc1ccc2ccccc2c1N=Nc1nccs1,43.2% (active)
22,O=C(COC(=O)c1cccc(Br)c1)Nc1cccc2c1C(=O)c1ccccc1C2=O,-3.73%
23,OCCC1CN(Cc2cccc(O)c2)CCN1CCc1ccccc1 (configuration not stated),-2.49%

row,Compound,inhibition
1,COc1ccc(SCCN2CCN(CC(C)C)CCC2=O)cc1,8.99%
2,COc1ncnc2c1N=C1CC(C)(C)CC(N)=C1S2,65.4% (active)
3,CCn1c(=S)[nH]c2cc(S(=O)(=O)N3CCOCC3)ccc21,3.25%
4,COc1ccc(N2CCN(C3CCCCC3NS(=O)(=O)c3ccccc3)CC2)cc1 (configuration not stated),17.2% (active)
5,CCOCC(=O)NCc1ccc2c(c1)cc(C)n2C,13.8%
6,CC(C)c1ccc(S(=O)(=O)N2CCN(C(C)C(=O)NC3CCCC3)CC2)cc1 (configuration not stated),8.04%
7,Cc1cc(Br)cn2c(Cc3cccc(F)c3)c(-c3cccc(Br)c3)nc12,-1.91%
8,COc1cccc2sc(N(CCCN(C)C)C(=O)CCS(=O)(=O)c3ccccc3)nc12,22.5% (active)
9,COC(=O)CNS(=O)(=O)c1ccc(Cc2ccc(S(=O)(=O)NCC(=O)OC)cc2)cc1,5.06%
10,CCN(CC(=O)NCc1cccs1)C(=O)c1ccccc1F,-7.98%
11,CC1(C)OC(=O)C(=CSc2ccc(C(C)(C)C)cc2)C(=O)O1,-7.26%
12,Nc1cc(=O)n(Cc2ccccc2)c(=O)n1Cc1ccccc1,-0.35%
13,N#Cc1cc([N+](=O)[O-])ccc1NCC1CCCO1 (configuration not stated),7.82%
14,Nc1ccc2nc3c(=O)[nH]c(=S)[nH]c3nc2c1,182% (active)
15,CCN(CC)CCCNC(=O)c1cn(C)c2ccc(S(=O)(=O)N(C)C3CCCCC3)cc2c1=O,21.3% (active)
16,CCCCCc1ccc(-c2ccc(C(=O)O)cc2)nc1,-2.2%
17,Cc1cc(Br)ccc1NC(=O)CCCOc1cc(=O)n(C)c2ccccc12,-8.57%
18,O=S(=O)(NC1CCCCC1N1CCN(c2ccccc2F)CC1)c1ccccc1 (configuration not stated),-9.13%
19,Cc1cc(NC(=O)C(C)N2C(=O)c3ccccc3S2(=O)=O)no1 (configuration not stated),-0.19%
20,CN(C(=O)COC(=O)Cn1cnc2c1c(=O)n(C)c(=O)n2C)C1(C#N)CCCCC1,-2.86%
21,COc1ccc(CC(=O)NCc2nnc(SCC(=O)Nc3nccs3)n2C)cc1,-1.92%
22,O=C1C(C=NCC2CCCO2)=C(O)c2ccccc21 (configuration not stated),3.5%
23,CCCc1cc(=O)[nH]c(SCC(=O)N2CCN(S(=O)(=O)c3ccc(C)cc3C)CC2)n1,22.9% (active)
